# From PubChem BioAssay (NCI)
# “And” between values parts separate entries of the source, which are not always exact repeats. Identical values can stand only once. The panel holds about 83,000 compounds, 20% with a hit somewhere; the sample as a whole holds those more often.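 Growth was measured after 48 h exposure to one concentration of compound in 96-well plates. Values under 10 count as active.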 The source made the active and inactive calls.
# System: MDA-MB-468 breast
# Test: NCI-60 one-dose screen, 48 h (100 = growth as untreated, 0 = no growth, -100 = all killed)
# Conditions: 10 µM unless noted
row,SMILES,growth
1,CS(=O)(=O)Nc1cc(-c2ccc3ncnc(Nc4cccc(Cl)c4)c3c2)cnc1Cl,-55.7% (active)
2,N/N=C(/Cc1ccccc1)NNC(N)=S,115% (inactive)
3,O=C(NCCNc1nccc(-c2c(-c3cccc(O)c3)nc3sccn23)n1)c1ccccc1,54.7% (inactive)
4,Cc1cc(N/N=C/c2nc(-c3ccc(Cl)cc3)oc2C)c2cc(Cl)ccc2n1,-47.4% (active)
5,Nc1nc(-c2cccc([N+](=O)[O-])c2)c(N=Nc2cccc([N+](=O)[O-])c2)s1,62% (inactive)
6,Cc1cc(O)c(C(C)C)cc1S(=O)(=O)O (tested in a mixture with another compound),91.8% (inactive) and -40.1% (active) and 115% (inactive)
7,COC(=O)[C@@H](NC(=O)NC(=O)NC(=O)CI)C(C)C,71.6% (inactive)
8,O=S(=O)(OCCO)c1ccccc1,97% (inactive)
9,COc1cc(O)c2c(c1)[C@H]1O[C@@H]1C[C@H](O)[C@H](O)C(=O)/C=C\C[C@H](C)OC2=O,-1.54% (active)
10,COc1ccc2c(=O)cc(-c3ccccc3)[nH]c2c1,7.37% (active) and -4.48% (active)
11,CC1=C[C@H]2c3c(c(O)c(O)c4oc5cc(O)cc(O)c5c(=O)c34)[C@H](c3cc(O)c(O)c4oc5cc(O)cc(O)c5c(=O)c34)[C@H]2C(C)(C)C1,3.99% (active) and -26.3% (active)
12,O=C1Nc2ccccc2/C1=C\c1ccccc1O,67.4% (inactive)
13,COC(=O)c1nc(-c2ccccc2)oc1S(=O)(=O)n1nc(C)cc1N,59.2% (inactive)
14,CCCNC(=O)Oc1ccc(/C(=C(/CC)Cc2ccccc2)c2ccc(OCCN(CC)CC)cc2)cc1,68.6% (inactive)
15,COc1ccc(/C=C/C(=O)c2ccc(O)c(CN3CCN(c4cc5c(cc4F)c(=O)c(C(=O)O)cn5C4CC4)CC3)c2)cc1,3.04% (active)
16,Oc1ccc(-c2nc3ccccc3s2)cc1CN(Cc1ccccn1)Cc1ccccn1,13.6% (inactive)
17,Cc1ccc2[nH]c(=O)cc(-n3nncc3Cn3c4ccccc4c4ccccc43)c2c1,94.7% (inactive)
18,CCOC(=O)c1c2c(n3ccc(C)cc13)C(=O)c1ccccc1C2=O,102% (inactive)
19,COC(=O)c1ccc(CSc2nnc(-c3c(C)nc4ccc(C)cn34)o2)cc1,93.2% (inactive)
20,Cc1c2ccncc2c(C)c2c1c1cc(CO)ccc1n2C,-46.1% (active)

row,SMILES,growth
1,CC1SC(c2cccc(Oc3ccccc3)c2)N(CCc2cccs2)C1=O (stereo not given),-45.5% (active)
2,COCCCNc1nc(NC(=O)c2cc(OC)cc(OC)c2)cc(-c2cccnc2)n1,94.8% (inactive)
3,COc1cc(C2CC(c3cccc(Br)c3)=NN2C(C)=O)cc(OC)c1OC (stereo not given),24.1% (inactive)
4,CCCC(=O)NC(c1cccnc1)c1cc(C(C)=O)c2cccnc2c1O (stereo not given),15.8% (inactive)
5,O=C(Nc1ccc(Cl)c(Cl)c1)Nc1ccc(Cl)c(Cl)c1,-78.5% (active) and 10.4% (inactive)
6,CCOC(=O)c1sc(NS(=O)(=O)c2ccccc2)nc1C,106% (inactive)
7,COc1cc(OC)c(/C=C/C(=O)c2c(OC)cc(OC)cc2OC)c(OC)c1,14% (inactive)
8,N#C/C(=C\c1ccc(-c2ccc(Cl)cc2)o1)c1ccc(Cl)cc1,82.2% (inactive)
9,O=C(Nc1cccc(-c2nc(-c3ccc(NC(=O)c4cccs4)cc3Cl)no2)c1)Nc1ccc(NC(=O)C2CC2)c(C(F)(F)F)c1,-84.6% (active)
10,CCCn1cc2c(=O)nc3sc(Cc4ccccc4)c(C)n3c2n1,111% (inactive)
11,Cn1cc(-c2nonc2-c2c[nH]c3ccccc23)c2cccnc21,-12.9% (active)
12,CN(C)CCNC(=O)n1cc(-c2ccncc2)c(-c2cc(O)cc(Cl)c2)n1,84.1% (inactive)
13,Nc1nc(SCc2cccc([N+](=O)[O-])c2)c2[nH]cnc2n1,64.5% (inactive)
14,CC(C)[N+](C)(C)CC(O)COc1cccc2ccccc12 (stereo not given),104% (inactive)
15,CCCCCCCCCc1ccc(OC(C)=O)cc1,104% (inactive)
16,CCN(CC)c1ccc(N=O)cc1,23.7% (inactive)
17,COc1cc(CNc2ccccc2C(=O)N2CCN(C(=O)c3cc(-c4cc(OC)c(OC)c(OC)c4)n4nc(-c5ccccc5)cc4n3)CC2)cc(OC)c1OC,23.1% (inactive)
18,O=CCCCC(O)C=O (stereo not given),98.9% (inactive)
19,COC1=C(OC)C(=O)C(CCCCCCCCCCO)=C(C)C1=O,-34.8% (active)
20,COc1ccc2c(c1OC)C(=O)O[C@@H]2[C@H]1c2c(c(C#CC#Cc3ccc(F)c(F)c3)c3c(c2OC)OCO3)CCN1C,72.4% (inactive)
